This passage reports binding signal results from publication PMC7819943, “Rice protein-binding microarrays: a tool to detect cis-acting elements near promoter regions in rice”.

Whole data set: some 35,000 sequences, median “fluorescence intensity (a.u.)” near 10,000, cut for the highest 2% near 52,000. Shown is part of a subset that was picked to be rich in the highest values.

This assay addresses T1, OsWOX13 (Oryza sativa, UniProt Q5QMM3 1-267).
T1 sequence: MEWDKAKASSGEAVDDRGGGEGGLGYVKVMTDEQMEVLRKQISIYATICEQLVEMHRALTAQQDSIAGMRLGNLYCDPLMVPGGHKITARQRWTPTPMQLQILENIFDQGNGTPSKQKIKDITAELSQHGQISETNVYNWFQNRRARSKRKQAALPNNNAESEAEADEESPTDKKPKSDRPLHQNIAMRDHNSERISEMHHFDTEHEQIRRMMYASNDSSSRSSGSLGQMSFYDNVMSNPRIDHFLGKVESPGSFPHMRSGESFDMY
Briefly: protein-binding microarray (RPBM); PBS, 2% BSA, 51.3 ng/ul salmon testes DNA, 50 uM zinc acetate, 200 nM TF, 25 C, 1 h; high values mean tight binding. Particulars: protein: recombinant; tags: N-terminal polyhistidine and DsRed monomer fusion (pET32a); label: CyDye5-dUTP incorporated in the synthesized complementary strand; 3' TTTTT single-stranded linker to array surface; dsDNA, one strand shown. In outline: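 The binding signal is fluorescence intensity per array feature (arbitrary units). Readings came from an Axon 4000B scanner after a washed, 2% BSA-blocked, double-stranded custom Agilent array had been incubated for 1 h at 25 °C with 200 nM protein and 50 µM zinc acetate. The protein was a Ni–NTA-purified transcription factor fused N-terminally to polyhistidine and DsRed, expressed in E. coli BL21-CodonPlus.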
For “TTTAATTGTTATGAACACGACAATGTAATCGGATCATAGACGGAGTCACCTAGTGCAG”, the binding signal is 10100 fluorescence intensity (a.u.).
For “AAGTTGATTACTTAAACTGATTGACAGGGAGGCGGTTGAACGGAGTCACCTAGTGCAG” the value was 56600 fluorescence intensity (a.u.); for “TTAATCACTGGTAATTATAGATTTATAGGTGATTAATCACCGGAGTCACCTAGTGCAG”, 17900 fluorescence intensity (a.u.); for “TCTAGCTATTAATTTGCTCTCATTTATAACTTAGCCGCTACGGAGTCACCTAGTGCAG”, 6390 fluorescence intensity (a.u.).
For “AAAACAAATTTTATTATAAATATACGTTTAACTAACTTAGCGGAGTCACCTAGTGCAG” the value was 6070 fluorescence intensity (a.u.); for “ATTGATAACGGCAGACTAACTGATACGACAGAGATGGTCACGGAGTCACCTAGTGCAG”, 7620 fluorescence intensity (a.u.); for “ATTAATTAAGTTACTGTGTTACTCCTAGCTACTCCTCCGTCGGAGTCACCTAGTGCAG”, 22600 fluorescence intensity (a.u.).
For “GACCAACGGTGATTATTAACATGATCTATATCTATCTATCCGGAGTCACCTAGTGCAG” the value was 5820 fluorescence intensity (a.u.); for “AGAATTGATTAGCTCTTGTTTCTATCATGTTAAACACATTCGGAGTCACCTAGTGCAG”, 33000 fluorescence intensity (a.u.); for “GTTGCTAAATTTTAGTTATTACTGTGCAGTTGCCAAATTTCGGAGTCACCTAGTGCAG”, 4010 fluorescence intensity (a.u.).
“ATGAAGAAACTGTTGGTGATTTGACAAGTAGGCTTGGTTCCGGAGTCACCTAGTGCAG”: the binding signal is 6530 fluorescence intensity (a.u.).
Regarding “CCAAATTTGGTAATTTAGAATTTGAACTAGCGTGAGAAAACGGAGTCACCTAGTGCAG”, the binding signal was 19800 fluorescence intensity (a.u.).
The result for “TTTATAACATTGTTAATTGATTAGGCATGCAATGCCATATCGGAGTCACCTAGTGCAG” reads 32300 fluorescence intensity (a.u.); that for “GCCTAATTACGCCATGATTTGATAATGTGGTGCTACAGTACGGAGTCACCTAGTGCAG”, 41800 fluorescence intensity (a.u.).
For “CACTTGATTAATTTATCCTCTCCTCGCGTCGCTGTCGCGTCGGAGTCACCTAGTGCAG” the value was 52700 fluorescence intensity (a.u.); for “TGTTGGTTAAGTAATTAATTAAGTCTTGGCTATTGGCGATCGGAGTCACCTAGTGCAG”, 13500 fluorescence intensity (a.u.).
The result for “TAATAATTGATTAAACAGAGCAAATTTTAGCTTGCAGATACGGAGTCACCTAGTGCAG” reads 48500 fluorescence intensity (a.u.).
For “ATTTGAAATTTAAATTTTAGCTTTTGCTTTAGTTTATTTGCGGAGTCACCTAGTGCAG”, the binding signal was 8720 fluorescence intensity (a.u.).
On to “CTAATCAAAATGTAATTAACTCATTTATATATTACGGAAACGGAGTCACCTAGTGCAG”, for which the binding signal was 21800 fluorescence intensity (a.u.).
For “AAACTAAATTTAGACAGGAGTTCAGGTGATGAGTCAATGGCGGAGTCACCTAGTGCAG”, the binding signal is 36800 fluorescence intensity (a.u.).
The result for “TTCGGATTGATTGTTGAGACAAATCTCGTAGAACACGGAACGGAGTCACCTAGTGCAG” reads 62900 fluorescence intensity (a.u.).
Take “CATCATCTCTAATTTTAATCAAAATATAAACTTTGCAGTGCGGAGTCACCTAGTGCAG”: the binding signal was 9140 fluorescence intensity (a.u.).
As for “GCTAATTTGGGCACCATATTGGGCCTGATTTTGGTAAACACGGAGTCACCTAGTGCAG”, the binding signal is 6980 fluorescence intensity (a.u.).
On to “ATCTAAGCTCATCTCAACCAATCACAACCATCGTTGATTTCGGAGTCACCTAGTGCAG”, for which the binding signal is 3410 fluorescence intensity (a.u.).
For “TAAAATAAATCAAATTAATACAAGTGAGATATCTTAGTAACGGAGTCACCTAGTGCAG” the value was 6480 fluorescence intensity (a.u.); for “TTTGATGGGAATTTGTTTCAGATATGCTTACGTGCACATACGGAGTCACCTAGTGCAG”, 13800 fluorescence intensity (a.u.); for “CATACATATGTAATTTACTTCGATTCGATTAAATTGGCAGCGGAGTCACCTAGTGCAG”, 7090 fluorescence intensity (a.u.).
Turning to “TGGCGGATTGATCTGGAGGTGGGCTTGTTGGGGTTGCTGTCGGAGTCACCTAGTGCAG”, the binding signal is 14400 fluorescence intensity (a.u.).
Take “TGTTAGATTTAATGTAATTGATTTGATATTTTAGATATTGCGGAGTCACCTAGTGCAG”: the binding signal is 49700 fluorescence intensity (a.u.).
The result for “GTTTATTTATAATTATATTATATTAATATTGTTTGAAAATCGGAGTCACCTAGTGCAG” reads 8200 fluorescence intensity (a.u.); that for “GATGATGATGAGGAGGATGACCAGGATGGTGGAGACTGGGCGGAGTCACCTAGTGCAG”, 4950 fluorescence intensity (a.u.).
The result for “TGTTAACTAATTAAATACCCATTATCAAACATTTAATTGACGGAGTCACCTAGTGCAG” reads 22900 fluorescence intensity (a.u.); that for “CCATTAGATTAGCACTAATTATCATACTTAGTCATTAGCTCGGAGTCACCTAGTGCAG”, 59100 fluorescence intensity (a.u.).
For “CATGATTGCTCATCTTTGTATTAAAAGAAATAATTTATGTCGGAGTCACCTAGTGCAG” the value was 53500 fluorescence intensity (a.u.).
As to “GCACCTTTCAAATTCATCTGATTTATGCATTCTTCTGTAACGGAGTCACCTAGTGCAG”, the binding signal was 3340 fluorescence intensity (a.u.).
The result for “CCGTGCTCAACTACCCAATCACTCCAAATTAAGCTCGCATCGGAGTCACCTAGTGCAG” reads 3750 fluorescence intensity (a.u.); that for “GTGCATTATCGATCATAATTAGCAGGTGAGAGATATTTAACGGAGTCACCTAGTGCAG”, 4060 fluorescence intensity (a.u.).
The result for “TGATTTGATTTTCAGTTTTGCACCATGCGATCGATCGAGACGGAGTCACCTAGTGCAG” reads 4320 fluorescence intensity (a.u.); that for “TATTCAATCATCCAAGGTTTGCATATCATTGACCGGCGTGCGGAGTCACCTAGTGCAG”, 14400 fluorescence intensity (a.u.); that for “TAGCCACCGTGATTGATTGATCTATAGATCGATTGGTGCCCGGAGTCACCTAGTGCAG”, 64000 fluorescence intensity (a.u.).
For “GGCCGATTGATTGGGTCCGAGTAATCTCGGAAATGTGGGGCGGAGTCACCTAGTGCAG” the value was 53600 fluorescence intensity (a.u.).
As to “ACTAATTTCATAACTCTCCTGGAAACCGTGAGATGAATCTCGGAGTCACCTAGTGCAG”, the binding signal is 6360 fluorescence intensity (a.u.).
“GTAATTAACAGCAATCAGCAAGTGGCCTAATTGCCAACCTCGGAGTCACCTAGTGCAG”: the binding signal was 56700 fluorescence intensity (a.u.).
The result for “GCTTAATTAATTGATTCAGAAAATAAAATAGTGAAATAACCGGAGTCACCTAGTGCAG” reads 33400 fluorescence intensity (a.u.); that for “GATAACGTGGCCAAATTATATCAGACGTTCATGTTTAGATCGGAGTCACCTAGTGCAG”, 5800 fluorescence intensity (a.u.).
The result for “AGCCTAATTAATTTGTCATTAGCAAATGTTTACTGTAGCACGGAGTCACCTAGTGCAG” reads 57000 fluorescence intensity (a.u.); that for “TTTAATTGTATTAACACTCGTGAGAATGATACATGAGATCCGGAGTCACCTAGTGCAG”, 29000 fluorescence intensity (a.u.).
